# Bioassay records as filed in PubChem.
# The list is not random: actives were taken first. Their share in the collection is about 3.5%.
# GDH-TPI counter = counter-screen for M. tuberculosis FBA inhibitors: GDH-TPI coupled enzymes. GDH-TPI coupled enzyme counterscreen, NADH absorbance. inhibition, % at 4.8 µM. 360,000 tested, 1.2% active. AID 588335; in the data active = inhibition above about 30%;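 also: 0% = DMSO wells and 100% = wells lacking the enzyme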
# Mtb FBA inh = Mtb fructose-bisphosphate aldolase inhibition; inhibition, % at 1 µM; 360,000 tested, 2.3% active; AID 588726; P9WQA3; purified M. tuberculosis FBA, fluorescence read-out; in the data active = inhibition above about 27%;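 also: 0% = vehicle and 100% = reference inhibitor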
# Target sequence (P9WQA3 whole entry, looked up): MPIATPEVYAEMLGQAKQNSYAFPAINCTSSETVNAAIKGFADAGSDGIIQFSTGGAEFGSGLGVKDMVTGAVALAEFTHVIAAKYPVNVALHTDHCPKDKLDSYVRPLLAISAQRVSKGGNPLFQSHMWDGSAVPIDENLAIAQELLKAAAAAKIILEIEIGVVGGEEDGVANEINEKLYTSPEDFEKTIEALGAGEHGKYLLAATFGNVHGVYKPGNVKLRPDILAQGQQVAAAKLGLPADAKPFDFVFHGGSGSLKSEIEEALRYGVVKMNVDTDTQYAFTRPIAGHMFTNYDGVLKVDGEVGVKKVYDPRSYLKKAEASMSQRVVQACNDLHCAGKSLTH
# Rv3671c protease = inhibitors of M. tuberculosis serine protease Rv3671c. inhibition, % at 5.96 µM. 320,000 tested, 0.048% active; in the data active = inhibition above about 38%;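 also: extracellular domain of Rv3671c used as enzyme; 0% = enzyme with DMSO and 100% = no enzyme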
# UGM FP inh = inhibitors of M. tuberculosis UDP-galactopyranose mutase; P9WIQ1; purified UGM, fluorescence polarization probe displacement; inhibition, % at 10 µM; 320,000 tested, 0.06% active; AID 504406; in the data active = inhibition above about 10%, passing the limit was not always enough
# * hit, by the source's call; nt = no result given; + = active, no number.
SMILES,GDH-TPI counter,Mtb FBA inh,Rv3671c protease,UGM FP inh
Cc1c(NCc2nc3ccccc3[nH]2)c(=O)n(-c2ccccc2)n1C,40*,-2,7,0
CC(OC(=O)C1CCCCC1)C(=O)Nc1cccc([N+](=O)[O-])c1 (centres undefined),-1,-1,-7,-2
CC(/C=N/NC(=O)c1nnn(-c2nonc2N)c1C(C)C)=C\c1ccccc1,33*,3,-19,0
CCOC(=O)c1[nH]c2ccc(OC)cc2c1NC(=O)NC(C)C,2,35*,-3,0
Cn1c(O)c(/C=N/c2ccccn2)c(=O)n(C)c1=O,33*,1,3,3
O=[N+]([O-])c1ccc(-c2c[nH]c(=S)[nH]2)cc1,18,-1,-1,3
O=C(N/N=C/c1cccc2ccccc12)c1ccc(CN2CCOCC2)cc1,41*,6,-4,0
Cc1cc(C(=O)N/N=C/C=C/c2ccc3c(c2)OCO3)n[nH]1,50*,3,2,-1
Clc1ccc(OCCOCCNCc2ccccc2)cc1Cl,-2,1,3,1
C=CCn1c2ccccc2n2nc(C)c(=O)nc12,13,22,-6,0
CC(=O)c1sc(=S)n(Cc2ccccc2)c1C,25,-1,nt,1
CCCCn1nc(CC(=O)NCCN(CC)CC)c2ccccc2c1=O,4,2,-2,-1
O=C(C(=O)N1CCCCC1)c1cn(CC(=O)N2CCCCCC2)c2ccccc12,7,-2,-2,3
BrC(=C\c1ccccc1)/C=N/Nc1ccc2nncn2n1,32*,-1,5,0
Cn1cccc1/C=N/NC(=O)c1cccnc1,48*,-2,4,1
CN(C)c1ccc(/C=C(/NC(=O)c2ccccc2)C(=O)N2CCCC2)cc1,17,-1,-7,-1
Cn1c(NN)nc2ccccc2c1=O,4,5,-3,-2
O=c1c(O)c(-c2cc(O)c(O)c(O)c2)oc2cc(O)cc(O)c12,32*,-3,-39,-2
Cc1cc(-c2ccccc2)nc(N/N=C/c2ccccc2)n1,17,4,-1,-2
COc1ccccc1NS(=O)(=O)c1ccc(C(=O)NCC(c2ccco2)N2CCCCC2)cc1 (centres undefined),8,5,nt,nt
CC(=O)NNC(=O)c1cc2c3ccccc3n(C)c2s1,20,8,-12,2
CC(C)OCCCNC(=O)c1c(N)n(Cc2cccs2)c2nc3ccccc3nc12,13,34*,-177,1
CCOC(=O)N1CCN(c2c(N3CCc4ccccc43)c(=O)c2=O)CC1,51*,0,-7,2
CCOC(=O)C1CCN(C2=C(NS(=O)(=O)c3ccc(Cl)cc3)C(=O)c3ccccc3C2=O)CC1,0,129*,9,0
CCOc1ccc(C2OC34CCCCC3C(C#N)(C#N)C2(C#N)C(=N)O4)cc1OC (centres undefined),-3,75*,37,-1
SMILES,GDH-TPI counter,Mtb FBA inh,Rv3671c protease,UGM FP inh
CC(Oc1cccc(Cl)c1)C(=O)N1CCCN(C)CC1 (centres undefined),2,-2,9,0
O=c1cc(C=NNc2ccccc2)[nH]c(=O)[nH]1,22,-4,nt,nt
C=CCn1c(N)c(C(=O)NCCC2=CCCCC2)sc1=S,35*,2,-4,1
c1ccc(-c2nc3ccccn3c2NCc2ccc3c(c2)OCO3)cc1,14,12,1,0
Cc1cccn2c(=O)c3cc(C(=O)NCC(C)C)sc3nc12,10,20,1,2
CCCCc1cc(=O)oc2c(CN3CCCC3)c(O)c(Cl)cc12,26,+,-1,1
COc1cc2cc(CN(CCO)C(=O)c3cccs3)c(=O)[nH]c2cc1OC,37*,14,-3,-1
O=C(Nc1ccccn1)C1CCN(C(=O)Nc2ccccc2)CC1,8,-1,5,-1
Cc1c(CCC(=O)O)c(=O)n2c([nH]c3ccccc32)c1C#N,9,+,7,0
O=[N+]([O-])c1cccc(-c2ccc3nnc(SCc4cccnc4)n3n2)c1,6,0,nt,nt
COc1ccc(N(CCC#N)C(=O)/C(C#N)=C\c2cccs2)cc1,37*,1,11,0
Cn1ccc2c(-c3ccc(C(=O)O)cc3)cc3c(c21)C1CCC3C1 (centres undefined),nt,+,nt,nt
C(=NN=Cc1c[nH]c2ccccc12)c1c[nH]c2ccccc12,41*,-3,nt,nt
COC(=O)c1[nH]c2c(c1C(=O)OC)CCc1ccccc1-2,30,121*,-3,2
Nc1ccc(C(=O)N/N=C/c2cn(Cc3cccc(F)c3)c3ccccc23)cc1,32*,2,nt,-1
CC[C@]1(C(=O)OC)[C@H]2C(=O)N(Cc3ccccc3)C(=O)[C@H]2[C@H]2CN(C)C(=NCc3ccccc3)N21,8,-1,nt,nt
CN(CC(=O)Nc1ccccc1C(F)(F)F)C(=O)CN1C(=O)C2CCCCC2C1=O (centres undefined),-14,-3,1,0
Cc1c(C)c2c(OCC(=O)N3CCC(C(=O)O)CC3)cc3c(c2oc1=O)CCC(C)(C)O3,36*,+,5,-1
O=c1[nH]c(=S)n(C2CCCCC2)c(O)c1C=NCCN1CCOCC1,45*,-7,0,1
NC(N)=NS(=O)(=O)c1ccc(NC(=S)NC(=O)/C=C/c2ccco2)cc1,57*,-5,-11,nt
COc1ccc(/C=C(\NC(=O)c2cccs2)C(=O)Nc2ccccc2C)cc1OC,38*,0,6,0
COc1ccccc1N(CC(=O)N1CCN(Cc2ccccc2)CC1)S(=O)(=O)c1ccccc1,3,-2,nt,nt
Cc1ccc(NC(=O)c2oc3ccccc3c2COC(C)C)cc1S(=O)(=O)N1CCOCC1,1,-4,-27,-2
Oc1c(C(Nc2nccs2)c2ccc(C(F)(F)F)cc2)ccc2cccnc12 (centres undefined),8,124*,nt,nt
CNC(=O)c1cc2ccc(OC)cc2oc1=O,30,+,1,1
SMILES,GDH-TPI counter,Mtb FBA inh,Rv3671c protease,UGM FP inh
Cc1ccc(/C=N/N=C2/NC(=O)C(CC(=O)Nc3ccc(Cl)cc3)S2)o1 (centres undefined),41*,-1,0,-1
O=C(Nc1ccc(C(=O)N2CCCC2)cc1)c1cc(F)c(F)cc1Cl,-3,1,nt,nt
C/C(=N\NC(=S)Nc1c(C)cccc1C)c1cc2ccccc2o1,19,1,1,-1
C=CCN1C(=O)NC(=O)/C(=C/c2c(CCN(C)C(=O)c3ccccc3)cc3c(c2OC)OCO3)C1=O,-6,-1,-7,7
Cc1nc2c(OCCN3C(=O)c4ccccc4C3=O)cccn2c1N(C)C(=O)CCC1CCCC1,-3,-1,nt,nt
COC(=O)Cc1c(C)c2ccc(OCC(=O)N(C)C3CCS(=O)(=O)C3)cc2oc1=O (centres undefined),17,114*,3,-1
COc1cc(C#Cc2c(-c3cncn3C)n(C)c3ccc(-c4ccc5[nH]ccc5c4)cc23)cc(OC)c1,13,46*,-5,4
